Consider six molecules from PubChem BioAssay (EPA / NIEHS).

Each structure is given as a SMILES string. Calls of active or inactive are those of the source. How the source made its calls: active means hit-call score of the fitted dose curve at least 0.9, where 1 is the maximum; inactive means score below 0.9.

Read-out in experiment [1]: TIMP metallopeptidase inhibitor 1 (TIMP1), TIMP1 (gene 7076)
The experiment can be described thus: BSK_hDFCGF_TIMP1: BioMAP Diversity Plus: hDFCGF Assay for TIMP metallopeptidase inhibitor 1 (TIMP1) Biomarker Activity (AID 2283062). To be noted: primary human foreskin fibroblasts; actives raise or lower the signal. The procedure, abridged: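 Bidirectional curve fitting against DMSO baseline yielded this endpoint, based on ELISA detection of TIMP-1 in primary human foreskin fibroblasts exposed to compound for 24 h.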

Read-out in experiment [2]: Monokine induced gamma interferon (MIG), CXCL9 (gene 4283)
The experiment can be described thus: BSK_hDFCGF_MIG: BioMAP Diversity Plus: hDFCGF Assay for Monokine induced gamma interferon (MIG) Biomarker Activity (AID 2283063). To be noted: primary human foreskin fibroblasts; actives raise or lower the signal. Put shortly: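 Endpoint derived by bidirectional fitting relative to DMSO; MIG quantified via ELISA in primary human foreskin fibroblasts harvested 24 h after dosing.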

Read-out in experiment [3]: Matrix Metallopeptidase 1 (MMP1), MMP1 (gene 4312)
The experiment can be described thus: BSK_hDFCGF_MMP1: BioMAP Diversity Plus: hDFCGF Assay for Matrix Metallopeptidase 1 (MMP1) Biomarker Activity (AID 2283064). As to conditions: primary human foreskin fibroblasts; actives raise or lower the signal. The procedure, abridged: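 Primary human foreskin fibroblasts exposed to chemicals for 24 h; MMP1 measured by ELISA. Cytotoxicity tracked by SRB staining in parallel cultures; bidirectional fit relative to DMSO.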

Read-out in experiment [4]: Vascular cell adhesion molecule 1 (VCAM1), VCAM1 (gene 7412)
The experiment can be described thus: BSK_hDFCGF_VCAM1: BioMAP Diversity Plus: hDFCGF Assay for Vascular cell adhesion molecule 1 (VCAM1) Biomarker Activity (AID 2283065).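 On AC50: VCAM-1 protein level quantified by ELISA after 24 h chemical exposure.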 To be noted: primary human foreskin fibroblasts; actives raise or lower the signal. The procedure, abridged:
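Measured after 24 h chemical treatment of primary human skin fibroblasts, VCAM-1 was detected by ELISA and concentration-response analysed in both directions versus DMSO vehicle.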

Read-out in experiment [5]: Plasminogen activator inhibitor-1 (PAI1), SERPINE1 (gene 5054)
The experiment can be described thus: BSK_hDFCGF_PAI1: BioMAP Diversity Plus: hDFCGF Assay for Plasminogen activator inhibitor-1 (PAI1) Biomarker Activity (AID 2283066). To be noted: primary human foreskin fibroblasts; actives raise or lower the signal. The procedure, abridged: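 PAI-1 levels, determined by ELISA, served as the endpoint in human foreskin fibroblast cultures exposed to compound for 24 h, with DMSO as baseline.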

Read-out in experiment [6]: Intercellular Adhesion Molecule 1 (ICAM1), ICAM1 (gene 3383)
The experiment can be described thus: BSK_KF3CT_ICAM1: BioMAP Diversity Plus: KF3CT Assay for Intercellular Adhesion Molecule 1 (ICAM1) Biomarker Activity (AID 2283067). To be noted: primary human keratinocytes with fibroblasts; actives raise or lower the signal. The procedure, abridged:
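Bidirectional curve fitting against a DMSO baseline was applied to ICAM-1 ELISA signal from primary human skin co-cultures harvested 24 h after treatment, with SRB staining of parallel wells for overt cytotoxicity.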

Read-out in experiment [7]: Interferon-gamma inducible Protein 10 (IP10), CXCL10 (gene 3627)
The experiment can be described thus: BSK_KF3CT_IP10: BioMAP Diversity Plus: KF3CT Assay for Interferon-gamma inducible Protein 10 (IP10) Biomarker Activity (AID 2283068). To be noted: primary human keratinocytes with fibroblasts; actives raise or lower the signal. The procedure, abridged: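 ELISA read-out of IP-10 after 24 h chemical dosing of human skin primary co-culture (keratinocytes, foreskin fibroblasts). Gain or loss of signal relative to DMSO, bidirectional curve fit.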

Experiment [8] can be described thus: BSK_KF3CT_SRB: Viability Assessment in the BioMAP Diversity Plus: KF3CT Assay (AID 2283069).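 Further: total protein by sulforhodamine B staining as a cytotoxicity measure; read 24 h after compound addition; fitted for both signal gain and loss against DMSO baseline.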 As to conditions: primary human keratinocytes with fibroblasts. Put shortly:
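Human keratinocyte and foreskin fibroblast co-culture exposed to chemical for 24 h. Total protein measured in parallel cultures by 0.1% sulforhodamine B staining after 10% TCA fixation, read at 560 nm; bidirectional fit relative to DMSO.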

Read-out in experiment [9]: Interleukin-1 alpha (IL1a), IL1A (gene 3552)
The experiment can be described thus: BSK_KF3CT_IL1a: BioMAP Diversity Plus: KF3CT Assay for Interleukin-1 alpha (IL1a) Biomarker Activity (AID 2283070). To be noted: primary human keratinocytes with fibroblasts; actives raise or lower the signal. Put shortly:
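Primary human keratinocyte plus foreskin fibroblast co-culture, dosed and measured at 24 h in 96-well plates. IL-1a level quantified by ELISA; bidirectional fit relative to DMSO.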

Read-out in experiment [10]: TIMP metallopeptidase inhibitor 2 (TIMP2), TIMP2 (gene 7077)
Put plainly: BSK_KF3CT_TIMP2: BioMAP Diversity Plus: KF3CT Assay for TIMP metallopeptidase inhibitor 2 (TIMP2) Biomarker Activity (AID 2283071). As to conditions: primary human keratinocytes with fibroblasts; actives raise or lower the signal. The procedure, abridged: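 Keratinocyte–fibroblast co-culture, 24 h exposure; TIMP-2 ELISA, DMSO-normalised bidirectional fit. Parallel SRB (0.1%, TCA-fixed, 560 nm) total-protein staining gauges cytotoxicity.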

Read-out in experiment [11]: C-C motif chemokine 2 (Homo sapiens) (UniProt P13500)
Put plainly: BSK_KF3CT_MCP1: BioMAP Diversity Plus: KF3CT Assay for Monocyte Chemoattractant Protein 1 (MCP1/CCL2) Biomarker Activity (AID 2283073). As to conditions: primary human keratinocytes with fibroblasts; actives raise or lower the signal. The procedure, abridged: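 Biomarker MCP-1 is measured by ELISA in primary human keratinocytes co-cultured with foreskin fibroblasts, 24 h after chemical treatment; DMSO serves as the negative control and activity baseline.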

Read-out in experiment [12]: Matrix Metallopeptidase 9 (MMP9), MMP9 (gene 4318)
Put plainly: BSK_KF3CT_MMP9: BioMAP Diversity Plus: KF3CT Assay for Matrix Metallopeptidase 9 (MMP9) Biomarker Activity (AID 2283074). As to conditions: primary human keratinocytes with fibroblasts; actives raise or lower the signal. Put shortly: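 Human keratinocyte and foreskin fibroblast co-culture exposed to chemicals for 24 h; MMP9 biomarker measured by ELISA, bidirectional fitting relative to DMSO; cytotoxicity tracked by SRB total protein staining in parallel cultures.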

Read-out in experiment [13]: urokinase plasminogen activator (uPA), PLAU (gene 5328)
Put plainly: BSK_KF3CT_uPA: BioMAP Diversity Plus: KF3CT Assay for urokinase plasminogen activator (uPA) Biomarker Activity (AID 2283075). As to conditions: primary human keratinocytes with fibroblasts; actives raise or lower the signal. Put shortly: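 Primary human keratinocyte/foreskin fibroblast co-culture exposed to chemical; uPA measured by ELISA at 24 h. Bidirectional fit versus DMSO, with parallel SRB total-protein staining for cytotoxicity.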

Read-out in the next experiment: CD40, CD40 (gene 958)
Put plainly: BSK_LPS_CD40: BioMAP Diversity Plus: LPS Assay for CD40 Biomarker Activity (AID 2283076). As to conditions: primary human HUVEC with PBMC; actives raise or lower the signal. The procedure, abridged: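 Using a multiplexed primary human co-culture (umbilical vein endothelium plus PBMC), CD40 was read by ELISA 24 h after dosing, with cytotoxicity tracked by sulforhodamine B staining of parallel cultures and activity fitted bidirectionally versus DMSO.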

Read-out in experiment [14]: E-selectin (Homo sapiens) (UniProt P16581)
Put plainly: BSK_LPS_Eselectin: BioMAP Diversity Plus: LPS Assay for Eselectin Biomarker Activity (AID 2283077). As to conditions: primary human HUVEC with PBMC; actives raise or lower the signal. Put shortly: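 Dose chemical onto LPS-driven HUVEC/PBMC co-culture; after 24 h, run ELISA for E-selectin; fit up- and down-going responses relative to DMSO control.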

Read-out in experiment [15]: Interleukin-8 (IL8), CXCL8 (gene 3576)
Put plainly: BSK_LPS_IL8: BioMAP Diversity Plus: LPS Assay for Interleukin-8 (IL8) Biomarker Activity (AID 2283078). To be noted: primary human HUVEC with PBMC; actives raise or lower the signal. Put shortly:
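In this LPS system, chemical-treated human umbilical vein endothelium/PBMC co-cultures were harvested at 24 h for IL-8 ELISA.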

A short description of experiment [16]: BSK_LPS_SRB: Viability Assessment in the BioMAP Diversity Plus: LPS Assay (AID 2283079).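 Further: total protein by sulforhodamine B absorbance as a cytotoxicity measure; measured one day after compound addition; fitted in both directions against DMSO so loss or gain of signal counts.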 As to conditions: primary human HUVEC with PBMC. The procedure, abridged: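 Cytotoxicity endpoint in human endothelial–PBMC co-culture: 24 h exposure, then SRB (0.1%) staining, 560 nm read.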
Read-out in experiment [17]: Interleukin-1 alpha (IL1a), IL1A (gene 3552)
Put plainly: BSK_LPS_IL1a: BioMAP Diversity Plus: LPS Assay for Interleukin-1 alpha (IL1a) Biomarker Activity (AID 2283080). To be noted: primary human HUVEC with PBMC; actives raise or lower the signal. Put shortly: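 Primary human HUVEC and PBMC co-culture stimulated with LPS is dosed and harvested at 24 h. Both increases and decreases in ELISA-measured IL-1a are scored relative to DMSO.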

Read-out in experiment [18]: Monocyte Chemoattractant Protein-1 (MCP1), CCL2 (gene 6347)
Put plainly: BSK_LPS_MCP1: BioMAP Diversity Plus: LPS Assay for Monocyte Chemoattractant Protein-1 (MCP1) Biomarker Activity (AID 2283081). To be noted: primary human HUVEC with PBMC; actives raise or lower the signal. The procedure, abridged:
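Values derive from bidirectional fitting against DMSO of ELISA-measured MCP-1 in a human primary endothelial and mononuclear cell co-culture, 24 h after chemical addition under LPS activation.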

Read-out in experiment [19]: Transforming growth factor beta 1 (TGFb1), TGFB1 (gene 7040)
Put plainly: BSK_KF3CT_TGFb1: BioMAP Diversity Plus: KF3CT Assay for Transforming growth factor beta 1 (TGFb1) Biomarker Activity (AID 2283072). As to conditions: primary human keratinocytes with fibroblasts; actives raise or lower the signal. The procedure, abridged:
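Signal changes in either direction, relative to DMSO, define activity here. TGF-b1 is read by ELISA from a human keratinocyte-fibroblast co-culture 24 h post-dose.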

Sequence of E-selectin (Homo sapiens) (P16581 whole entry, looked up): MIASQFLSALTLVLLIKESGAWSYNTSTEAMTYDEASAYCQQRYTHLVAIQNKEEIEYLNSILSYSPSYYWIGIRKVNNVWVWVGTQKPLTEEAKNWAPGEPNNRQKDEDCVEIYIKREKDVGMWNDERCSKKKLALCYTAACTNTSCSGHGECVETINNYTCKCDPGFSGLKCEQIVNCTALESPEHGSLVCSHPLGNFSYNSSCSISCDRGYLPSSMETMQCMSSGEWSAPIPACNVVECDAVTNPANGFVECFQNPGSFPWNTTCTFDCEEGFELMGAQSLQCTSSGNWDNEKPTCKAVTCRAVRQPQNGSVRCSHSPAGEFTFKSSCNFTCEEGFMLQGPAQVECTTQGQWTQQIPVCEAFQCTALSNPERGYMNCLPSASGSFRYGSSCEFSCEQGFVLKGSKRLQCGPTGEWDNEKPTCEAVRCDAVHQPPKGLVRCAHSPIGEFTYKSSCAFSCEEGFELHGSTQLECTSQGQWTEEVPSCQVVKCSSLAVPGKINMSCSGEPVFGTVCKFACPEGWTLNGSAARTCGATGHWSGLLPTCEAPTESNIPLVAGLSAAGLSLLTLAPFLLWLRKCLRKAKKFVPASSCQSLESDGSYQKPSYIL

By AC50 is commonly meant the midpoint of the concentration-response curve, whichever way the signal moves. Turning to `COC(=O)c1c(Cl)nn(C)c1S(=O)(=O)NC(=O)Nc1nc(OC)cc(OC)n1`, the outcome in [1], in [2], in experiment [3], in [4], in [5] and in experiment [6] was inactive. Moreover, the outcome in experiment [8], in [9], in [10], in experiment [11], in experiment [12] and in [13] was inactive. Besides, the outcome with CD40, CD40 (gene 958) is “inactive”; in experiment [14], “inactive”; in experiment [15], “inactive”; in experiment [16] it was “inactive”; in experiment [17], “inactive”; in experiment [18], “inactive”. Moreover, in experiment [7], the AC50 is 20 µM (active).
Consider `COC(=O)c1ccccc1S(=O)(=O)NC(=O)Nc1nc(OC(F)F)cc(OC(F)F)n1`, for which the outcome in experiment [1], in [2], in experiment [3], in [5], in [6] and in experiment [7] was inactive. Moreover, the outcome in [8], in [9], in experiment [10], in experiment [19], in experiment [11] and in [12] was inactive. Moreover, the outcome in experiment [13] was “inactive”; with CD40, CD40 (gene 958), “inactive”; in [14], “inactive”; in experiment [15], “inactive”; in experiment [16], “inactive”; in experiment [17], “inactive”. For the same molecule, in [18], the outcome was inactive.
With `N[C@@H](Cc1cc(I)c(Oc2ccc(O)c(I)c2)c(I)c1)C(=O)O`, the result in [1], in experiment [2], in experiment [3], in experiment [5], in experiment [6] and in experiment [7] was inactive. The result in experiment [8], in [9], in experiment [10], in [11], in experiment [12] and in experiment [13] was inactive. Moreover, the outcome in the experiment with CD40, CD40 (gene 958) is “inactive”; in [15] it was “inactive”; in [16], “inactive”; in experiment [17], “inactive”; in [18] it was “inactive”. Also, the AC50 in experiment [4] is 6.76 µM (active); in experiment [14], 13.6 µM (active).
With `O=C(O)C1(C(=O)Nc2ccc(Cl)cc2Cl)CC1`, the outcome in [1], in experiment [2], in [3], in experiment [4], in [5] and in experiment [6] was inactive. In addition, the outcome in experiment [7], in experiment [8], in experiment [9], in [10], in experiment [19] and in experiment [11] was inactive. Also, the outcome was “inactive” in [12]; “inactive” in [13]; “inactive” with CD40, CD40 (gene 958); “inactive” in [14]; “inactive” in [15]; “inactive” in [16]. Moreover, the outcome in [17] and in experiment [18] was inactive.
As for `CCSC(=O)N(CC(C)C)CC(C)C`, the outcome in experiment [1], in experiment [2], in [3], in experiment [4], in experiment [5] and in experiment [6] was inactive. The outcome in experiment [7], in experiment [8], in [9], in [10], in experiment [11] and in experiment [12] was inactive. Moreover, the outcome in experiment [13] was “inactive”; in the experiment with CD40, CD40 (gene 958), “inactive”; in [14] it was “inactive”; in [15] it was “inactive”; in experiment [16], “inactive”; in experiment [17] it was “inactive”. Besides, in experiment [18], the result was inactive.
On to `c1ccc2[nH]c(-c3cscn3)nc2c1`, for which the result in [1], in [2], in experiment [3], in [4], in [5] and in [6] was inactive. Further, the outcome in experiment [7], in [8], in experiment [9], in experiment [10], in [19] and in experiment [11] was inactive. Further, the outcome is “inactive” in [12]; “inactive” in [13]; “inactive” with CD40, CD40 (gene 958); “inactive” in [14]; “inactive” in [15]; “inactive” in experiment [16]. The result in experiment [17] and in [18] was inactive.
